# HT1080NT lethal – kills 2HG-producing HT-1080-NT fibrosarcoma cells; HT-1080-NT fibrosarcoma viability, CellTiter-Glo ATP luminescence, 48 h; Potency, µM (doses to about 46.1 µM), without a hit: at the highest dose activity, negative = less viability, actives largely listed as cytotoxic; 360,000 compounds, 1.6% hits; AID 686970;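 note: NT is the 2HG producing partner of a matched IDH1 knockdown line; potency is the fitted concentration of half-maximal effect; 0% = DMSO-treated cells and -100% = media-only wells without cells; nearly all actives have a fitted effect of over 55% in size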
#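 Read-out is CellTiter-Glo luminescence after 10 minutes at room temperature, following 48 hours' compound treatment of HT-1080-NT cells (750 cells/well, RPMI, 5% FBS, 37 degrees C).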
# IL1B secr inh – blocks inflammasome-driven IL-1 beta release; THP-1 LPS/ATP IL-1B secretion, AlphaLISA, 16 h; active compounds read low; activity change, % at 57.5 µM; 360,000 compounds, 4.7% hits; AID 743279; in the data active = activity change below about -50%; inconclusive = mostly about -30% to -49%
#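 Secreted IL-1B measured by AlphaLISA bead assay after 16 h compound exposure of THP-1 cells; compounds (final up to 57.5 uM) added 1 h before LPS (250 ng/mL) and ATP (1.25 mM) stimulation; lower signal means less secretion.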
# TDP1 cell CPT – DT40-hTDP1 cell growth loss with CPT; chicken DT40 Tdp1-/-;hTDP1 cells + 20 nM CPT, ATP luminescence, 48 h; Potency, µM (highest dose often 46.2 µM), without a hit: at the highest dose activity change, negative = growth inhibition, most hits filed as inhibitors; 420,000 compounds, 12% hits; AID 686979; note: potency is the fitted concentration of half-maximal effect; nearly all actives have a fitted effect of over 55% in size
#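 Chicken DT40 Tdp1-/- cells stably complemented with human TDP1 were seeded at 400 cells/well in medium containing 20 nM camptothecin, exposed to pin-transferred compounds, and grown at 37 °C for at least 48 hr. Viability was read as ATP luminescence.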
# HT1080 IDH1KD tx – HT-1080 IDH1 knockdown cell toxicity (counter line) | HT-1080 IDH1 knockdown viability, ATP luminescence, 48 h | 360,000 compounds, 2% hits | Potency, µM (doses to about 46.1 µM), for the others: at the highest dose activity, negative = toxicity, hits mostly cytotoxic | AID 686971;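 note: potency is the fitted concentration of half-maximal effect; 0% = DMSO wells and -100% = cell-free medium wells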
#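 After a 2 h attachment period, IDH1KD HT-1080 cells took pin-transferred compound for 48 h at 37 °C; ATP-based luminescence after 10 min room-temperature reagent incubation reported viability.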
# TDP1 cell noCPT – qHTS for Inhibitors of human tyrosyl-DNA phosphodiesterase 1 (TDP1): qHTS in cells in absence of CPT | DT40 Tdp1-/- hTDP1 cells, no CPT, ATP luminescence, 48 h | Potency, µM (titrated, usually from 46.2 µM), without a hit: at the highest dose activity change, negative = growth inhibition, usual class: inhibitors | 420,000 compounds, 15% hits; note: potency is the fitted concentration of half-maximal effect; nearly all actives have a fitted effect of over 55% in size
#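 Chicken DT40 Tdp1-/- cells complemented with human TDP1, screened without camptothecin (DMSO vehicle only), 400 cells/well. Compounds pin-transferred, cells incubated at 37 °C for at least 48 hr. Growth read as ATP-dependent luminescence (CellTiter-Glo, 30 min at RT).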
# uPA surface inh – inhibitors of cell surface uPA generation. cell surface uPA generation assay, qHTS. Potency, µM (doses to about 38.3 µM), for the others: at the highest dose activity change, negative = inhibition, actives largely listed as inhibitors. 330,000 compounds, 0.31% hits; active = well fitted inhibition curve with a large enough effect; inconclusive = small, poorly fitted or top-dose-only effect; inactive = no such curve, though single readings can be large or run the other way; tested in mouse RAW 264.7 cells; note: potency is the fitted concentration of half-maximal effect; nearly all actives have a fitted effect of over 55% in size
# * hit, by the source's call; ? = inconclusive; · = no result given; [ ] = another dose, or the depositor's remark. This is a sample that favours compounds with a hit; in the whole collection about 19% have one here. Unless noted, calls come from the whole dose curve; as a rule, active = well fitted curve in the direction sought with a large enough effect; inconclusive = small, poorly fitted or top-dose-only effect, or another doubt; inactive = no such curve, though single readings can be large; an effect the other way counts as inactive or inconclusive. Unless noted, % is set by controls: 0 for no effect and ±100 for the full control effect.
SMILES,HT1080NT lethal,IL1B secr inh,TDP1 cell CPT,HT1080 IDH1KD tx,TDP1 cell noCPT,uPA surface inh
Cc1coc2c1c(C)cc1oc(=O)c(CC(=O)NCCCCCC(=O)O)c(C)c12,-1.3%,16.3,5.0%,-10.5%,0.3%,3.2%
COc1ccc(NC(=O)CSc2ccc3c(c2)OCCO3)cc1OC,5.2%,4.9,20.6µM*,0.0%,?,4.7%
Cc1ccc(C)c(NC2=NC3(CCCCC3)N=C(N)N2)c1,1.9%,-24.6,-11.1%,0.2%,-20.0%,·
OC1(c2cccc(C(F)(F)F)c2)CCN(c2ncnc3c2[nH]c2ccccc23)CC1,23.1µM*,-23.8,23.1µM*,?,20.6µM*,-5.5%
Cc1ccc(-c2cc(C(=O)N(C)Cc3cnn(C)c3C)c3cc(Br)ccc3n2)cc1,-6.2%,23.5,7.31µM*,-12.5%,10.3µM*,-0.3%
Cc1ccc(S(=O)(=O)Oc2ccccc2/C=C2/SC(=O)NC2=O)cc1,-22.7%,29.1,3.3%,-18.9%,0.1%,-6.6%
COc1ccc(NCc2cc3cc(OC)ccc3[nH]c2=O)cc1,-10.0%,-11.1,8.2µM*,-8.3%,23.1µM*,-19.9%
COc1ccc(-n2c(SCC(=O)Nc3nccs3)nnc2-c2ccc(Cl)cc2)cc1,16.7%,-12.3,-25.3%,27.4%,3.7%,0.9%
Clc1cccc(Cc2c(C3CCCCC3)nc3ccc(Cl)cn23)c1,?,4.8,?,?,?,·
CN(CCc1ccccc1)C(=O)c1ccc(NC(=O)Cc2ccc(NC(=O)C3CCN(C(=O)c4ccccc4)CC3)cc2)cc1,?,?,?,?,?,13.8%
CC(C)Oc1ccc(CNC(=O)c2sc3ncccc3c2-n2cccc2)cc1,·,·,20.6µM*,·,18.4µM*,·
O=C(O)C1CCN(C(=O)CSc2nnc3ccccn23)CC1,4.2%,0.8,13.4%,-3.5%,21.9%,-12.3%
Cc1cccc(Oc2ccc(S(=O)(=O)N3CCCCC3)cc2N)c1,-14.4%,27.1,?,?,?,-8.0%
CC(=O)N1SC(N)=NC1c1ccccc1 (stereo not drawn),14.0%,6.4,4.2%,15.5%,-11.9%,7.7%
O=C(NC1CCCCC1)C(c1ccc2ncccc2c1)N(Cc1ccccc1)C(=O)c1ccc2c(c1)OCCO2 (stereo not drawn),?,-55.4*,13µM*,-1.5%[9.24 µM],?,5.5%
COC(=O)C1CCN(C(=O)COC(=O)c2ccc(OC)c(S(=O)(=O)N3CCCc4ccccc43)c2)CC1,3.3%,18.5,-18.2%,-2.2%,0.411µM*,-14.7%
Nc1ccn(C2OC(CCl)C(O)C2O)c(=O)n1 (stereo not drawn),-26.4%,20.6,2.59µM*,?,3.66µM*,·
COc1ccc(NC(=O)C2(C)CCN2Cc2ccccc2OC(F)F)cc1OC (stereo not drawn),-7.8%,-6.3,?,-18.8%,11.6µM*,·
Cc1cc(C)n(-c2nc3ccccc3nc2Nc2ccc(Cl)cc2Cl)n1,·,·,-0.3%,·,-26.8%,·
Cc1onc(-c2ccccc2Cl)c1C(=O)N[C@@H](C)c1ccccc1,-2.5%,3.5,-26.2%,4.8%,5.4%,-5.5%
CCOC(=O)c1cccc(NC(=O)CCn2nc(C)c3c(C)n(-c4ccccc4)nc3c2=O)c1,·,·,-9.6%,·,-3.7%,·
O=C(NCc1ccccc1)C(C1CC1)n1c(-c2cccs2)nc2ccccc21 (stereo not drawn),8.4%,10.1,10.3µM*,10.5%,9.2µM*,·
Cc1cc(NC(=O)CS(=O)(=O)c2cn(Cc3cccc(Br)c3)c3ccccc23)no1,?,-54.3*,25.9µM*,20.6µM*,?,·
CCc1ccccc1NC(=O)c1nnn(-c2ccc(F)cc2)c1C,·,·,-17.1%,·,?,·
C[C@H](O)[C@@H]1C(=O)N2CCc3c([nH]c4ccccc34)[C@@H]2C[C@@H]1N(C)Cc1ccc2c(c1)OCO2,-18.2%,-10.8,?,-12.1%,16.4µM*,·
SMILES,HT1080NT lethal,IL1B secr inh,TDP1 cell CPT,HT1080 IDH1KD tx,TDP1 cell noCPT,uPA surface inh
CC(=O)c1cccc(-c2ccnc3c2CC(C(=O)Nc2cccc(C(F)(F)F)c2)O3)c1 (stereo not drawn),-26.6%,44.1,25.9µM*,-14.5%,13µM*,·
COc1ccc(C(=O)C2CCCN(C(=O)c3ccnn3C)C2)cc1OC (stereo not drawn),4.7%,4.4,2.1%,10.6%,16.3%,-14.9%
CCOc1ccc(C(=O)CCC(=O)N(CC)CC(=O)NCc2cccs2)cc1,-4.0%,-13.2,-6.6%,-13.6%,?,2.0%
CCOC(=O)C1=CN(Cc2ccco2)S(=O)(=O)N(C)C1c1ccc2ccccc2c1 (stereo not drawn),-8.6%,?,20.6µM*,-1.3%,?,-21.3%
Cc1cnc(-n2ncc(C(=O)NCCN3CCOCC3)c2C(C)C)nc1-c1ccc(F)cc1,·,·,0.5%,·,-19.9%,·
O=C(CCl)N1c2ccccc2OCC1c1ccccc1 (stereo not drawn),-5.1%,-93.6*,2.31µM*,-7.1%,2.59µM*,-5.3%
COc1ccc(N2CCN(C(=O)c3ccc(CNS(=O)(=O)c4cc(C)ccc4C)cc3)CC2)cc1,-15.4%,-15.2,20.6µM*,?,14.6µM*,?
CCc1cccc(NC(c2ccccc2)c2nnc(-c3ccccc3F)o2)c1 (stereo not drawn),·,·,?,·,20.6µM*,·
Cc1ccc(C(=O)OCC(=O)Nc2nc(-c3ccccc3)cs2)cc1NC(=O)c1ccco1,3.5%,-80.4*,?,-10.0%,?,-8.2%
CCCc1[nH]nc2c1C(c1ccc(OC)c(CSC3=NCCS3)c1)C(C#N)=C(N)O2 (stereo not drawn),-22.4%,-3.5,?,?,20.6µM*,-1.0%
CC(=O)N1CCN(C(=O)c2ccc(NS(=O)(=O)c3ccc4[nH]c(=O)[nH]c4c3)cc2)CC1,5.9%,-17.0,8.4%,8.9%,-0.6%,1.2%
Cc1ccc(C(O)(COC(=O)C(C)C)COC(=O)C(C)C)c(O)c1,-0.8%,1.2,4.61µM*,-12.5%,3.66µM*,?
Cn1c(=O)c2cc(NC(=O)Nc3ccccc3)ccc2n1Cc1ccccc1,-28.1%,-18.3,?,?,?,·
COc1cc(/C=N/NC(=S)Nc2cccc(S(=O)(=O)N(C)C)c2)ccc1O,-17.5%,-98.0*,?,-0.3%,18.4µM*,-3.8%
CC1(C)CC(=O)C=C(c2ccc(COC(=O)C3CC3)cc2)C1=O,0.8%,-2.6,-8.6%,8.1%,?,·

# High-throughput results deposited in PubChem BioAssay by National Center for Advancing Translational Sciences (NCATS).
